Structures are written as SMILES. The whole screen tested about 310,000 compounds, of which about 2,200 (0.71%) showed an effect of 50% or more. The effect is printed as a negative number. Many of the other results were omitted from the sample, so strong results are more common in it than they were.

Sequence of human ether-à-go-go-related gene (hERG) potassium channel (Q12809 whole entry, looked up): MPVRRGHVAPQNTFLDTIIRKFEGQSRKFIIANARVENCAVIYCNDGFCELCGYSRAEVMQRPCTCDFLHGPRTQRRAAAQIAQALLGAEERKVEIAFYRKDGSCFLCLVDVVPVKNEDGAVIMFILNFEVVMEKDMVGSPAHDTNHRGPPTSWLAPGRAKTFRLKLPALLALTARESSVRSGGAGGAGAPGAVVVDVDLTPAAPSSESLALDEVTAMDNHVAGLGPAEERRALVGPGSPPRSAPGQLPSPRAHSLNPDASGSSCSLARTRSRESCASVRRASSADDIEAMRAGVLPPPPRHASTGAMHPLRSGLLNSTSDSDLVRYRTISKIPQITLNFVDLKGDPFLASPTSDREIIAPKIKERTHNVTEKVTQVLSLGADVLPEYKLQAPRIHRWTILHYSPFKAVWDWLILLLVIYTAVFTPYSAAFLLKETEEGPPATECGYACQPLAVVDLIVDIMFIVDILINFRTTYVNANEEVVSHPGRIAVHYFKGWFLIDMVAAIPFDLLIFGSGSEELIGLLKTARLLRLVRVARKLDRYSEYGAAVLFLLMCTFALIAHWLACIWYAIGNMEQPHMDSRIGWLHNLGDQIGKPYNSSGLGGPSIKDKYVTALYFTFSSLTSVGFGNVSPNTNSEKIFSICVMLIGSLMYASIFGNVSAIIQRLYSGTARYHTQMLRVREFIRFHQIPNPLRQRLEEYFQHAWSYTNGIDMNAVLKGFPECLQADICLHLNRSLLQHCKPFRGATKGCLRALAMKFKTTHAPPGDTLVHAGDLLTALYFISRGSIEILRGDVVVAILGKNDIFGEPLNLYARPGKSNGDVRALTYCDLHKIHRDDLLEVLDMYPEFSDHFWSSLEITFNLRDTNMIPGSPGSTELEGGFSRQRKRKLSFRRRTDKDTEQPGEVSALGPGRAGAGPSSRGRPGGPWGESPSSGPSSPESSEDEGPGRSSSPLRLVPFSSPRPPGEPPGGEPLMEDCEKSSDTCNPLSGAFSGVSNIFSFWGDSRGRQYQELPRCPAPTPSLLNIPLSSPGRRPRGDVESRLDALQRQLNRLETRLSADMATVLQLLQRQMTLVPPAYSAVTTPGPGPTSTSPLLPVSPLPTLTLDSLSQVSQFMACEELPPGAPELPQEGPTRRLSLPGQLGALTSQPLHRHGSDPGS

This assay addresses human ether-à-go-go-related gene (hERG) potassium channel (human, UniProt Q12809). In words: primary screen, population patch clamp on CHO cells stably expressing hERG; higher = less effect of the substance.
`CCN(CC)S(=O)(=O)c1ccc(NC(=O)COC(=O)c2c[nH]c(=O)[nH]c2=O)cc1`: the “hERG current change (%, negative = inhibition) at 1uM” value came out at 11.1%.
To `COc1ccc(N2C(=O)C(OC(C)=O)C2c2ccc(C)cc2)cc1` (stereo not shown) belongs 7.38%; to `COC(=O)c1ccc(Cn2cnc3c(cnn3-c3ccc(C)c(C)c3)c2=O)o1`, 7.86%.
`Cc1cccc(C)c1NC(=S)NN(Cc1ccccc1)c1ccccc1`: the “hERG current change (%, negative = inhibition) at 1uM” value came to 10.3%.
Turning to `COCCN1Cc2cc3cc(C)ccc3nc2SC1=Nc1ccc(OC)cc1`, the “hERG current change (%, negative = inhibition) at 1uM” value is listed as 9.8%.
For `COc1ccc(Cl)cc1C(=O)Nc1ccc2nc3n(c(=O)c2c1)CCCC3`, the “hERG current change (%, negative = inhibition) at 1uM” value is -51.8%.
Take `COc1cccc(CN2CCCN(S(=O)(=O)c3ccc(Br)cc3)CC2)c1`: the “hERG current change (%, negative = inhibition) at 1uM” value is reported as -22.3%.
The same measure for `CCN(CC)S(=O)(=O)c1ccc(/C=C/C(=O)OCC(=O)NNC(=O)c2ccc(OC)cc2)cc1`: 9.94%.
In the case of `O=C(c1cccc([N+](=O)[O-])c1)N1CCN(c2ccc(Cl)cc2)CC1`, the “hERG current change (%, negative = inhibition) at 1uM” value was 2.13%.
As to `O=C1CCC([N+](=O)[O-])C(c2cc(Br)ccc2F)N1` (stereo not shown), the “hERG current change (%, negative = inhibition) at 1uM” value is on record as 14.5%.
With `O=C(OCC(=O)N1CCOCC1)c1ccccc1O`, the “hERG current change (%, negative = inhibition) at 1uM” value is 13.6%.
For the compound `CCN(CC)CCCN1C(=O)CSC1c1ccc([N+](=O)[O-])cc1.Cl` (stereo not shown), the “hERG current change (%, negative = inhibition) at 1uM” value is -74.4%.
As for `Cc1cccc(C(=O)NCC2CCN(C(=O)c3cccc(C)c3)CC2)c1`, the “hERG current change (%, negative = inhibition) at 1uM” value came out at -2.21%.
To `CNc1nc2cc([N+](=O)[O-])c([N+](=O)[O-])cc2nc1NC` belongs -3.16%; to `COc1ccc(SC[C@H](CC(C)C)N2CCN(CCc3ccccc3)CCC2=O)cc1`, -51.6%; to `Cc1cccn2c(=O)c3cc(C(=O)NCC4CCCO4)c(=N)n(Cc4ccc(F)cc4)c3nc12` (stereo not shown), -80.4%.
Turning to `CCOc1ccc(CSC(=N)N)cc1[N+](=O)[O-].Cl`, the “hERG current change (%, negative = inhibition) at 1uM” value was -50.3%.
With `O=C(NCCCN1CCOCC1)c1onc(CSc2ccccc2)c1C(=O)NCCCN1CCOCC1`, the “hERG current change (%, negative = inhibition) at 1uM” value is given as 14.7%.
In the case of `COc1ccc(/C=C2\SC(=S)N(N3CCOCC3)C2=O)c(OC)c1`, the “hERG current change (%, negative = inhibition) at 1uM” value is 10.2%.
`COc1ccc(OC)c(/C=N/NC(=O)C(=O)N2CCCC2)c1`: the “hERG current change (%, negative = inhibition) at 1uM” value is reported as 1.25%.
With `O=C(COc1ccc(F)cc1)Nc1ccc(-n2cnnn2)cc1`, the “hERG current change (%, negative = inhibition) at 1uM” value came to -27.2%.
`O=P(O)(CCc1ccccc1)C(O)c1ccccc1` (stereo not shown): the “hERG current change (%, negative = inhibition) at 1uM” value worked out at 5.09%.
The same measure for `CN(C)CCN1C(=O)c2oc3ccccc3c(=O)c2C1c1ccc(F)cc1` (stereo not shown): -2.93%.
Take `CCOC(=O)N1CCN(Cc2nc(N)nc(Nc3ccc(OC)cc3)n2)CC1`: the “hERG current change (%, negative = inhibition) at 1uM” value is recorded as -9.74%.
The same measure for `CC(C)CNC(=O)CSc1nnc(-c2ccccn2)n1Cc1ccccc1`: 7.89%; for `COc1ccc(CCn2c(=N)c(C(=O)NC3CCCC3)cc3c(=O)n4cccc(C)c4nc32)cc1`: -79.9%.
As for `O=c1[nH]c(=O)n(CCC2=CCCCC2)c(O)c1C=NCc1cccnc1`, the “hERG current change (%, negative = inhibition) at 1uM” value is given as 9.06%.
`COc1cc(CN(C)CCc2ccccc2)ccc1OCc1ccccc1`: the “hERG current change (%, negative = inhibition) at 1uM” value was -12.2%.
Consider `CCCN1CCC(=O)N([C@H](CSc2ccccc2)Cc2ccccc2)CC1`, for which the “hERG current change (%, negative = inhibition) at 1uM” value worked out at -48.9%.
The same measure for `COc1ccc(CN2CCN(CCCc3ccccc3)C(CCO)C2)c(O)c1` (stereo not shown): -71.2%; for `CCn1nc(C)c(CN2CCC(C(=O)Nc3cccc(-c4cccc(F)c4)c3)CC2)c1C`: -6.47%; for `CCOC(=O)C1CCN(S(=O)(=O)c2cc(F)ccc2OC)CC1`: 8.83%.
On to `COc1ccc(NC(=O)CN2CCN(CC(=O)Nc3ccc(F)cc3)CC2)c(OC)c1`, for which the “hERG current change (%, negative = inhibition) at 1uM” value is given as -83.3%.
Regarding `COc1ccccc1C(=O)Nc1nnc(-c2ccco2)s1`, the “hERG current change (%, negative = inhibition) at 1uM” value is given as 13.9%.
Consider `COc1ccc(-n2cnnc2SCC(=O)Nc2nc(C)c(Cl)cc2Cl)cc1`, for which the “hERG current change (%, negative = inhibition) at 1uM” value was -8.71%.
Consider `CCCc1cc(C(=O)N2CCCC(N3CCN(c4ccccc4C)CC3)C2)n(C)n1` (stereo not shown), for which the “hERG current change (%, negative = inhibition) at 1uM” value turned out to be 3.48%.
On to `CC(C)OC(=O)/C(=C\c1ccccc1)NC(=O)c1ccccc1`, for which the “hERG current change (%, negative = inhibition) at 1uM” value is given as 9.47%.
Take `O=C(CCc1nc2cccnc2n1Cc1ccccc1)NCCc1ccc(Cl)cc1`: the “hERG current change (%, negative = inhibition) at 1uM” value was -65.2%.
To `COc1ccccc1C1CCN(Cc2ccc(Cl)c(Cl)c2)CC1` belongs 10.4%; to `O=C(CN(Cc1ccccc1)S(=O)(=O)c1ccc(Br)cc1)NCC1CCCO1` (stereo not shown), -80.5%; to `NC(=O)NC(c1ccc(Cl)cc1)c1ccccc1Cl` (stereo not shown), 7.43%.
In the case of `Cc1ccc(C(OCC(O)CNCc2ccc(F)cc2)c2ccccc2)cc1.O=C(O)C(=O)O` (stereo not shown), the “hERG current change (%, negative = inhibition) at 1uM” value is listed as -75.4%.
For `COCCCNC(=O)CCc1nc2cccnc2n1Cc1ccccc1`, the “hERG current change (%, negative = inhibition) at 1uM” value is recorded as -11.9%.
Turning to `COc1cc(CN2CCC(n3nccc3NC(=O)C3CC3)CC2)cc(OC)c1`, the “hERG current change (%, negative = inhibition) at 1uM” value is listed as -29.5%.
The same measure for `C/C=C(\C)C(=O)NCCN1C2=NC[C@H](C(C)C)N2C[C@@H]1Cc1ccc(OC)cc1`: -46.6%.
To `CCn1c(=N)n(CC(O)c2ccco2)c2ccccc21.Cl` (stereo not shown) belongs -7.63%; to `O=C(c1ccc2nc3ccccc3c(=O)n2c1)N1CCN(Cc2ccc3c(c2)OCO3)CC1`, -12.2%; to `Cc1c(CN(C)C(=O)c2nn(C)cc2[N+](=O)[O-])cnn1C`, 10.8%.
On to `O=C(NCCCc1ccccc1)C1CCC(=O)N(Cc2ccc(Cl)cc2)C1` (stereo not shown), for which the “hERG current change (%, negative = inhibition) at 1uM” value is on record as -6.98%.
For `C[C@H](OC(=O)n1ccnc1)[C@@H]1O[C@@]2(C)CCC[C@@H]1O2`, the “hERG current change (%, negative = inhibition) at 1uM” value stood at 15.1%.
To `O=C(O)CSC1=NC(=Nc2cccc(Cl)c2)C2(CCCCC2)N1c1ccccc1` belongs 19.9%.
For the compound `CC1N(C(=O)N2CCOCC2)CCN1S(=O)(=O)c1ccc(Cl)cc1` (stereo not shown), the “hERG current change (%, negative = inhibition) at 1uM” value was 4%.
Turning to `CCCCN(C)CCN1C(=O)C2C(C(=O)Nc3ccc(OC)cc3)C3C=CC2(O3)C1C(=O)NC1CCCCC1` (stereo not shown), the “hERG current change (%, negative = inhibition) at 1uM” value is reported as 3.44%.
Take `CCOC(=O)C1(CCOc2ccccc2)CCN(Cc2nccn2CC)CC1`: the “hERG current change (%, negative = inhibition) at 1uM” value was -5.37%.
Take `CCN1C(=O)/C(=C2\C=Cc3cc(C)ccc3N2CC)OC1=S`: the “hERG current change (%, negative = inhibition) at 1uM” value came out at 14%.
As for `COc1ccccc1N1CCN(C(=O)c2cn(C)c3ccc(S(=O)(=O)N4CCOCC4)cc3c2=O)CC1`, the “hERG current change (%, negative = inhibition) at 1uM” value amounted to 13.1%.
In the case of `COc1ccc(N2CCN(C(=O)C3CCCN(S(=O)(=O)c4cccc5cccnc45)C3)CC2)cc1` (stereo not shown), the “hERG current change (%, negative = inhibition) at 1uM” value stood at 5.91%.
Regarding `Cc1cc(Cl)ccc1OCC(O)CN1C(C)CCCC1C.Cl` (stereo not shown), the “hERG current change (%, negative = inhibition) at 1uM” value is -46.3%.
For the compound `CCOc1ccc(NC(=O)CN2CCN(CC(=O)Nc3ccc(C(N)=O)cc3)CC2)cc1`, the “hERG current change (%, negative = inhibition) at 1uM” value is listed as -36.9%.
Regarding `COc1cccc(N2CCN(Cc3nc(N)nc(Nc4ccccc4OC)n3)CC2)c1`, the “hERG current change (%, negative = inhibition) at 1uM” value came out at 10.2%.
`CCN(CC)C(=O)C(=O)c1ccn(-c2c(C)csc2C(=O)OC)c1`: the “hERG current change (%, negative = inhibition) at 1uM” value came out at 7.53%.
As to `COC(=O)c1ccc(NC(=O)CN2CCN(S(=O)(=O)c3cc(Cl)ccc3OC)CC2)cc1`, the “hERG current change (%, negative = inhibition) at 1uM” value amounted to 10.2%.
With `O=C(NC1CCN(Cc2ccccc2)CC1)c1ccc2c(c1)[nH]c(=O)n2Cc1ccc(F)cc1`, the “hERG current change (%, negative = inhibition) at 1uM” value worked out at 6.14%.
Take `CSc1ccc(CN(C)CC(=O)NCc2ccc(F)cc2)cc1`: the “hERG current change (%, negative = inhibition) at 1uM” value is recorded as -19.3%.
In the case of `CCOc1ccc(S(=O)(=O)N2CCC(C(=O)N3CCN(c4ccccc4F)CC3)CC2)cc1C`, the “hERG current change (%, negative = inhibition) at 1uM” value was -1.32%.
Turning to `CC(=O)Nc1ccc(N(C(=O)c2ccccn2)C(C(=O)NC2CCCCC2)c2ccc(F)cc2)cc1` (stereo not shown), the “hERG current change (%, negative = inhibition) at 1uM” value was determined as 12.2%.
On to `O=C(c1cc(-c2ccc(Cl)cc2)n[nH]1)N1CCN(C(=O)c2ccco2)CC1`, for which the “hERG current change (%, negative = inhibition) at 1uM” value is -69.3%.
As to `CCOC(=O)N1CCN(C(=O)/C(=C/c2cccs2)NC(=O)c2cccs2)CC1`, the “hERG current change (%, negative = inhibition) at 1uM” value came to -6.55%.
To `Cc1nnsc1C(=O)N1CCCC(N2CCN(c3ccc(F)cc3)CC2)C1` (stereo not shown) belongs 12.3%; to `O=C(CSc1ccccc1)Nc1nnc(COc2ccc(Cl)cc2)s1`, 3.34%.
Turning to `CCN(CC(=O)Nc1c(F)cccc1F)C(=O)/C=C/c1ccc2c(c1)OCO2`, the “hERG current change (%, negative = inhibition) at 1uM” value came to 3.1%.
For `COc1ccc(C(=O)Nc2nc(N3C(=O)c4ccccc4C3=O)n(-c3ccccc3)n2)cc1`, the “hERG current change (%, negative = inhibition) at 1uM” value is 3.14%.
On to `Cc1ccc(CN2C3=NCCCN3c3ccccc32)cc1.Cl`, for which the “hERG current change (%, negative = inhibition) at 1uM” value is reported as -29.6%.
Regarding `COc1ccc([C@@H]2Sc3cc(OC)ccc3N(CCN(C(C)C)C(C)C)C(=O)[C@H]2OC(C)=O)cc1.Cl`, the “hERG current change (%, negative = inhibition) at 1uM” value was -70%.
Take `Cc1ccc(C)c(NC(=O)CCN2C(=O)c3ccccc3C2=O)c1`: the “hERG current change (%, negative = inhibition) at 1uM” value was found to be 15.3%.
In the case of `CCOCCCNC(=S)Nc1ccc2nc(N3CCCC3)cc(C)c2c1`, the “hERG current change (%, negative = inhibition) at 1uM” value was -74.8%.
Consider `O=C(CSc1cn(Cc2ccccc2)c2ccccc12)N1CCOCC1`, for which the “hERG current change (%, negative = inhibition) at 1uM” value was found to be -4.92%.
`Cc1ccc(NC(=O)CCn2nc(C)cc2C)c(C)c1`: the “hERG current change (%, negative = inhibition) at 1uM” value is 8.75%.
To `COc1ccc(NC(=O)c2cc3c(=O)n4ccccc4nc3n2C)cc1OC` belongs 11.4%; to `CC(=O)N1CCN(C(=S)NC(=O)c2ccc(S(=O)(=O)N3CCOCC3)cc2)CC1`, 13.2%.
Take `CCOc1ccccc1CN1CCCC(C(=O)c2ccc(OC)c(OC)c2)C1` (stereo not shown): the “hERG current change (%, negative = inhibition) at 1uM” value is -51.1%.
In the case of `CCN1/C(=C/c2ccc3cc(C)ccc3[n+]2CC)Sc2ccc3sccc3c21.[I-]`, the “hERG current change (%, negative = inhibition) at 1uM” value is on record as 10.9%.
The same measure for `O=S(=O)(c1ccccc1)c1nc(-c2ccco2)oc1N1CCCCCC1`: 11.4%; for `CC(C)N(CCNC(=O)c1ccc(CS(=O)(=O)c2c(Cl)cccc2Cl)o1)Cc1ccccc1`: -3.94%; for `COc1ccc(NC(=O)CNS(=O)(=O)c2ccc3nc(C)sc3c2)c(OC)c1`: 1.77%.

(Values after PMC4336329 (PLoS ONE, 2015).)
